Our source for the outcome, AC50 and Potency values is PubChem BioAssay (NCATS).

For assay [1] the following is noted: Ebola virus entry assay, reporter ratio channel; AC50: Channel type: primary unless noted; outcome: Channel type: primary unless noted.
For assay [2] the following is noted: Ebola virus entry assay, blue channel (ratio component).
For assay [3] the following is noted: Ebola virus entry cell assay, ratio channel.
Assay [4] is described as follows: Immunotoxin (SS1P) sensitization/mitigation study. Vehicle arm (DMEM) (AID 1159513; call rule not given here; note: potency is the fitted concentration of half-maximal effect).
The conditions of assay [5]: Ebola virus entry reporter assay, green channel fluorescence. (In general: In a reporter assay the amount or activity of a reporter protein is the signal.)

Molecules are shown by their SMILES. For part of these data: Results with a measured potency or affinity are listed apart. Active and inactive are the calls of the source.

With `COc1cccc2c1C(=O)c1c(O)c3c(c(O)c1C2=O)C[C@@](O)(C(C)=O)C[C@H]3O[C@H]1C[C@H](N)[C@H](O)[C@H](C)O1`, the outcome in assay [1] is “inactive [Channel type: confirmation]”. Further, the outcome in assay [2] was inactive. Also, the concentration at half-maximal activity (AC50) (commonly the midpoint of the concentration-response curve, whichever way the signal moves) in assay [3] was 5.62 µM (active).

As for `CO[C@H]1C[C@@H]2CC[C@@H](C)[C@@](O)(O2)C(=O)C(=O)N2CCCC[C@@H]2C(=O)O[C@H]([C@H](C)C[C@@H]2CC[C@H](OCCO)[C@H](OC)C2)CC(=O)[C@H](C)C=C(C)[C@@H](O)[C@@H](OC)C(=O)[C@H](C)C[C@H](C)C=CC=CC=C1C`, the outcome in assay [1] was “inactive [Channel type: confirmation]”. Moreover, the result in assay [2] was inactive. Further, in assay [3], the AC50 is 14.1 µM (active). The Potency in assay [4] is 23.5 µM (active). Consider `C[C@]12C=CC(=O)N[C@@H]1CC[C@@H]1[C@@H]2CC[C@]2(C)[C@@H](C(=O)Nc3cc(C(F)(F)F)ccc3C(F)(F)F)CC[C@@H]12`, for which the result in assay [3] was inactive.

For `CC(C)(C)NC[C@H](O)COc1ccccc1C1CCCC1`, the compound was called inactive in assay [5]. Besides, the concentration at half-maximal activity (AC50) in assay [3] was 3.55 µM (active). `COc1cc([C@@H]2c3cc4c(cc3C(O[C@@H]3O[C@@H]5CO[C@@H](C)O[C@H]5[C@H](O)[C@H]3O)C3COC(=O)[C@@H]32)OCO4)cc(OC)c1OP(=O)(O)O` (stereo partly specified): the half-maximal activity concentration (AC50) in assay [3] is 7.08 µM (active). Regarding `CCOC(=O)CCC(=O)O[C@H]1[C@H](O[C@@H]2[C@@H](C)[C@H](O[C@H]3C[C@@](C)(OC)[C@@H](O)[C@H](C)O3)[C@@H](C)C(=O)O[C@H](CC)[C@@](C)(O)[C@H](O)[C@@H](C)C(=O)[C@H](C)C[C@@]2(C)O)O[C@H](C)C[C@@H]1N(C)C`, the compound was classed as inactive in assay [5] and in assay [3].

On to `N#Cc1ccc2c(c1)N(CCCN1CCC(O)CC1)c1ccccc1S2`, for which the AC50 in assay [3] was 22.4 µM (active).

For the compound `C[C@@H]1O[C@@H](O[C@H]2CC[C@@]3(C)[C@H](CC[C@@H]4[C@H]3C[C@@H](O)[C@]3(C)[C@@H](C5=CC(=O)OC5)CC[C@]43O)C2)C[C@H](O)[C@@H]1O[C@H]1C[C@H](O)[C@H](O[C@H]2C[C@H](O)[C@@H](O)[C@@H](C)O2)[C@H](C)O1` (stereo in doubt), the outcome in assay [1] was “inactive [Channel type: confirmation]”. For the same compound, the outcome in assay [2] was inactive. The AC50 in assay [3] was 0.794 µM (active). As for `C=CC[C@@H]1C=C(C)C[C@H](C)C[C@H](OC)[C@H]2O[C@@](O)(C(=O)C(=O)N3CCCC[C@H]3C(=O)O[C@H](C(C)=C[C@@H]3CC[C@H](O)[C@H](OC)C3)[C@@H](C)[C@@H](O)CC1=O)[C@@H](C)C[C@@H]2OC`, the outcome in assay [3] was inactive. With `CC(C)[C@H]1C(=O)N2CCC[C@H]2[C@]2(O)O[C@](NC(=O)[C@@H]3C[C@@H]4c5cccc6[nH]cc(c56)C[C@H]4N(C)C3)(C(C)C)C(=O)N12`, the call in assay [5] and in assay [3] was inactive. `COc1cc([C@@H]2c3cc4c(cc3[C@@H](O[C@@H]3O[C@@H]5CO[C@@H](c6cccs6)O[C@@H]5[C@H](O)[C@@H]3O)[C@H]3COC(=O)[C@H]23)OCO4)cc(OC)c1O`: the result in assay [3] was inactive.
